Test results from PubChem BioAssay (NCATS).
Inconclusive results are not listed. Where a call stands in place of a potency, no number is given. Calls of active or inactive are those of the source. The call rests on the fitted dose curve; in most records, active means well fitted inhibition curve with a large enough effect; inconclusive means small, poorly fitted or top-dose-only effect, or effect the other way; inactive means flat fitted curve, though single readings scatter.

Biological target: ATP-dependent 6-phosphofructokinase (Trypanosoma brucei brucei) (UniProt O15648)
Sequence (O15648 whole entry, looked up): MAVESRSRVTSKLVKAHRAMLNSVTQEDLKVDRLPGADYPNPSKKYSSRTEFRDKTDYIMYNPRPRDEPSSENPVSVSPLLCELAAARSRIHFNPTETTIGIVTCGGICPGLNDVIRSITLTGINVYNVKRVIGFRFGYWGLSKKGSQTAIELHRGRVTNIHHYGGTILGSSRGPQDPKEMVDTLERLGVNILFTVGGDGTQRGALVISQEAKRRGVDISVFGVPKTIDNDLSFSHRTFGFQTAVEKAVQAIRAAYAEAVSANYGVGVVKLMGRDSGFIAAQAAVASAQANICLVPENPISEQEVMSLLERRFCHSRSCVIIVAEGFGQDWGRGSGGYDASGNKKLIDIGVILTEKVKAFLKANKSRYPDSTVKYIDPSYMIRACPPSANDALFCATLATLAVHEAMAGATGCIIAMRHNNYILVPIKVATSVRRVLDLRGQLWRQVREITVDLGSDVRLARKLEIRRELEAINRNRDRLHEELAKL
Experiment: qHTS Assay to Find Inhibitors of T. brucei phosphofructokinase: hit validation (AID 492961);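 further: luminescence reports ADP formed as PFK phosphorylates fructose-6-phosphate with ATP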
Settings: T. brucei PFK, ADP-Glo luminescence; series mostly up to 51.4 µM
Outline: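 Reaction: 0.1 M triethanolamine pH 8.0, 5 mM MgCl2, F6P 0.5 mM, ATP 0.1 mM, PFK 1.25 nM, 45 min RT. Read-out: ADP-Glo luminescence. Analysis: concentration-response fits, classed by r2 and efficacy.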

Row | Compound | Potency
1 | Cn1c(=O)c2c(ncn2CC2OCCO2)n(C)c1=O | inactive
2 | CCN(CC)CCNC(C(=O)OCCC(C)C)c1ccccc1 (configuration not stated) | inactive
3 | O=C(O)c1ccccc1O | inactive
4 | CC1(C)[C@@H]2CC[C@@]1(C)C(=O)C2 | inactive
5 | c1ccc(CN(CC2=NCCN2)c2ccccc2)cc1 | inactive
6 | CC(C)(C)C(=O)C(Oc1ccc(Cl)cc1)n1ccnc1 (configuration not stated) | inactive
7 | O=C(O)COc1nn(Cc2ccccc2)c2ccccc12 | inactive
8 | COc1ccc(S(=O)(=O)Nc2nnc(CC(C)C)s2)cc1 | inactive
9 | CCCCOc1cc(C(=O)OCCN(CC)CC)ccc1N | inactive
10 | CN1CCCCC1CCN1c2ccccc2Sc2ccc(S(C)=O)cc21 (configuration not stated) | inactive
11 | COc1cc2[nH]c(=O)[nH]c(=O)c2cc1OC | inactive
12 | CC(=O)CCC(=O)O | inactive
13 | CCOC(=O)[C@H](CCc1ccccc1)N[C@@H](C)C(=O)N1C(=O)N(C)C[C@H]1C(=O)O | inactive
14 | O=C(O)CN1C(=O)c2cccc3cccc(c23)C1=O | inactive
15 | CCOc1nc2cccc(C(=O)O)c2n1Cc1ccc(-c2ccccc2-c2nn[nH]n2)cc1 | inactive
16 | CN1CCC[C@@H]1Cc1c[nH]c2ccc(CCS(=O)(=O)c3ccccc3)cc12 | inactive
17 | CCCCN1CCCC[C@H]1C(=O)Nc1c(C)cccc1C | inactive
18 | NCCNCCNCCNCCN | inactive
19 | Cc1ncc(COP(=O)(O)O)c(C=O)c1O | inactive
20 | O=C(O)[C@@H]1CSCN1 | inactive
21 | O=C1OC(OC(=O)c2cccnc2Nc2cccc(C(F)(F)F)c2)c2ccccc21 (configuration not stated) | inactive
22 | O=C1O[C@H]([C@@H](O)CO)C(O)=C1O | inactive
